# From the supplement of paper PMC3334620
# The full ranking holds about 33,000 sequences; the median of “E-score (-0.5 to 0.5)” is about -0.04, and the highest 2% start at about 0.36. This excerpt belongs to a sample that is enriched for the highest values.
# Target: T1, Hmlalpha2 (UniProt P0CY09)
# T1 sequence: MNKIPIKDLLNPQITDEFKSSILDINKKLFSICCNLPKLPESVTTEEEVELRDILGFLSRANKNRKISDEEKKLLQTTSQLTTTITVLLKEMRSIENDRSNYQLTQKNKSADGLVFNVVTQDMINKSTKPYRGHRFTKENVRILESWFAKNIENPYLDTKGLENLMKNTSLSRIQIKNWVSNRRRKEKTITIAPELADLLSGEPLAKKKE
# Assay: PBM E-score (8-mer binding enrichment) (E-score (-0.5 to 0.5)); higher = stronger / more preferred TF binding
# Details: protein concentration: 200 nM; construct: GST-full length
# Summary of the method: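 Masliner-normalised scans of fluorescent anti-GST signal were the basis for scoring. That signal came from GST-tagged yeast transcription factors applied at about 100-200 nM to double-stranded universal all-10-mer Agilent arrays on fresh or once-stripped slides. Each ungapped eight-base word, pooled with its reverse complement, received an E-score from the Universal PBM Analysis Suite.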
row,Sequence,PBM E-score
1,AGTGCAAT,0.00712
2,TGTAAAAA,0.444
3,CGCTATAA,-0.00727
4,ATGCGAAT,-0.0339
5,GCGTAAGA,0.249
6,TCAAGTAA,0.265
7,GGCCACCC,-0.351
8,CAGCGACG,-0.0401
9,AGATGTAT,0.251
10,CCATGTCC,-0.00972
11,ATACCTGG,-0.252
12,CCCTAGAG,-0.232
13,AGAGTGCC,-0.257
14,CGCATGTA,0.422
15,GTCATGGA,-0.188
16,CCTATGTC,0.0957
17,GTTGTAAA,0.385
18,ATACGTAT,0.308
19,ATGTAACC,0.304
20,ACACGTGT,0.432
21,GCGTAGAA,0.313
22,AGCATGTA,0.458
23,CGCCACCG,-0.296
24,ACATGTCA,0.402
25,ACGACATC,0.0415

row,Sequence,PBM E-score
1,ATGTCTTG,0.0125
2,CCTGGGCG,-0.173
3,TAAACGGA,0.0215
4,ATGTAAGG,0.313
5,CGCGTAAG,0.369
6,ATTGTACA,0.403
7,AGACGACG,-0.129
8,TACGCTGA,0.122
9,GATGTTAC,0.304
10,ATTTACCC,0.0345
11,GACATGCA,0.294
12,GCATGACA,0.188
13,GTTATCCA,0.0731
14,GCTACATA,0.255
15,ATTCACAA,0.232
16,CTCTACAA,0.277
17,CCATGACG,-0.105
18,CAATGTAA,0.435
19,TCCTGCAA,-0.15
20,CCCCGCAC,-0.201
21,GCGCGTGA,0.134
22,GCGTGTAC,0.427
23,AATAATAA,0.311
24,CGATTACA,0.461
25,ACCTATGC,-0.0222

row,Sequence,PBM E-score
1,ACACAACT,0.317
2,AAACACCG,0.196
3,ACTGTAAA,0.222
4,ATGAGGCC,-0.277
5,ACTTTCGG,-0.0932
6,TCGCGTAA,0.45
7,CAGACACG,0.0667
8,AACACGTT,0.403
9,CTGTTAAA,0.258
10,TATGTAGA,0.424
11,ATGTAGGC,0.169
12,CGATGTAA,0.417
13,ACGTAATA,0.431
14,AGCCTAAG,-0.223
15,AGTTCTCA,0.0389
16,GGCATGGA,-0.113
17,AGTTACAC,0.426
18,GCCTAGAA,-0.187
19,CATTAACG,0.277
20,GCGCCAGA,-0.138
21,CCTGTTAG,0.0951
22,CCAACACC,-0.206
23,ATTCCTGA,-0.0807
24,TACATGGA,0.429
25,TCAACAGA,0.149

row,Sequence,PBM E-score
1,AAGGATCT,-0.17
2,GGCGCGTA,0.255
3,TGCACGAA,0.122
4,ATGTTGTG,0.362
5,ACCTCTTC,-0.0525
6,TCTACAGA,0.133
7,TCATCCCA,-0.231
8,GGGTAAAA,0.185
9,AGATACAA,0.276
10,CTGCGTAC,0.186
11,AACATGAC,0.425
12,ATACACTA,0.149
13,ACAGTAAG,0.064
14,GTATAATA,0.368
15,CCTCCCCA,-0.233
16,ATCGACCG,-0.223
17,TCTATACA,0.209
18,CCTTTACC,-0.204
19,AAGTACAG,0.0583
20,CTTTCATA,0.162
21,ACATTACG,0.336
22,ACATGCCG,0.356
23,ACTACAAG,0.267
24,AATTCTTG,0.12
25,CTTCAATA,0.173

row,Sequence,PBM E-score
1,CGTTTTTA,0.253
2,CTGAGGGC,-0.3
3,ATGGCATA,-0.0529
4,ACACGAGG,0.292
5,CTTATGCA,0.135
6,AATACAGC,0.0849
7,CTCGCTAC,-0.181
8,AACACGCA,0.412
9,CATTCTGA,-0.213
10,AGCATAGG,-0.178
11,GGTTACAC,0.314
12,AATTTACA,0.431
13,GATGTATA,0.237
14,ACAATTAC,0.376
15,ACACGATC,0.426
16,GGCGTTAA,0.216
17,GAGGCTAC,-0.193
18,ACATGCGC,0.308
19,GATACATA,0.32
20,CTCGCGTA,0.22
21,CACATGGC,0.0319
22,AATACATC,0.368
23,CGGGCAAC,-0.261
24,ACACACAC,0.326
25,AATTACAC,0.467

row,Sequence,PBM E-score
1,CGATGATA,0.0847
2,GCGTGTTA,0.46
3,ACACGAGT,0.389
4,AGTGTAAC,0.198
5,AACGTAAA,0.325
6,GGAATAGA,-0.0449
7,TACGTTAA,0.325
8,CACGTGTC,0.25
9,ATAATACC,0.0152
10,ACACGTTG,0.35
11,ACACCCAG,0.0143
12,CCCATTCG,-0.0725
13,GAATTTGA,-0.109
14,ATATTCTG,0.00643
15,CATACATC,0.253
16,ATTAAGTC,0.189
17,ATACACCG,0.145
18,AAACGGGT,0.153
19,ATATGCCC,-0.274
20,TAAATGTA,0.38
21,GCAAAGAC,-0.121
22,GAAGATAA,0.242
23,AGTAGATG,0.136
24,ACTTTGAC,0.231
25,GTCAACAC,0.358

row,Sequence,PBM E-score
1,GTATAAGA,0.116
2,GGTAATTA,0.25
3,TGAAAGAA,0.129
4,AACACAAG,0.326
5,ACACGAAG,0.358
6,AAATCTCA,-0.0212
7,CACACGGA,0.0896
8,AGCGGCTA,-0.0688
9,CAGCATTA,0.109
10,ATGTTACA,0.401
11,ATGCGTAA,0.375
12,AACACGTA,0.41
13,ATGTGTAA,0.452
14,CGTGTAGA,0.482
15,AAGATGTA,0.268
16,TCGCTTAA,0.0673
17,GACGTGAA,-0.0003
18,GTGTAGTA,0.323
19,ACTTGTTA,0.259
20,ATTGTATA,0.171
21,CATTTACG,0.303
22,ACCACGCT,-0.134
23,GGGTGTTA,0.195
